The source made the active and inactive calls. The calls were made as follows: active = hit-call score of the fitted dose curve at least 0.9, where 1 is the maximum; inactive = score below 0.9.
The compounds below were run against Transcription factor E2F1 (Homo sapiens) (UniProt Q01094) (assay: ATG_E2F_CIS: Attagene CIS-FACTORIAL HepG2 Assay for human E2F Transcription Factor 1 (AID 2282935)). Conditions: HepG2 Attagene cis-reporter, E2F reporter RNA transcripts; actives raise or lower the signal.
Transcription factor E2F1 (Homo sapiens), sequence (Q01094 whole entry, looked up): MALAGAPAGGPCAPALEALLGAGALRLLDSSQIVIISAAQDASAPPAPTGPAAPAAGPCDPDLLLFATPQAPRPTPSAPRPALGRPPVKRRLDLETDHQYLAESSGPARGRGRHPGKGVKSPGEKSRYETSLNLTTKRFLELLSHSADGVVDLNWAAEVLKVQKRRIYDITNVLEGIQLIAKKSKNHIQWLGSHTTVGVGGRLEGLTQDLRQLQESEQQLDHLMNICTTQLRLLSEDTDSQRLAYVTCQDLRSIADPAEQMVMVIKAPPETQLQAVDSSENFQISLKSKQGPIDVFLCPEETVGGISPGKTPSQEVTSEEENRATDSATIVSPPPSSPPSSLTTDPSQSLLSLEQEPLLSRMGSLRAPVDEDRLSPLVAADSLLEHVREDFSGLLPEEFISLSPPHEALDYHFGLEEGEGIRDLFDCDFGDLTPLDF
Outline: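 Fluorescent RT-PCR products, digested with HpaI for 2 h at 37 C, are separated by capillary electrophoresis. Source RNA comes from transfected HepG2 cultures treated for 24 h.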

Row | Compound | outcome
1 | c1ccc2c(c1)Cc1ccccc1-2 | inactive
2 | CN1CCN(c2ccccc2/C=C2\SCCN(c3ccc(Cl)c(Cl)c3)C2=O)CC1 | inactive
3 | FC(F)(I)C(F)(F)C(F)(F)C(F)(F)C(F)(F)C(F)(F)I | inactive
4 | CCC(C)(C)C1CCC(O)CC1 (stereo unspecified) | inactive
5 | CCc1ccc(CCOc2ccc(CC3SC(=O)NC3=O)cc2)nc1 (stereo unspecified) | inactive
6 | CC(C)(C)CC(C)(C)c1ccc(O)c(-n2nc3ccccc3n2)c1 | inactive
7 | CC(C)(C)c1ccc(O)c(C(C)(C)C)c1 | inactive
8 | N#C[C@@H]1CC(F)(F)CN1C(=O)CNC1CC2CCC(C1)N2c1ncccn1 (stereo partly specified) | inactive
9 | NC(=O)N1C(=O)C(C(=O)c2cc(Cl)cs2)c2cc(F)c(Cl)cc21 (stereo unspecified) | inactive
10 | CCCCCCCCCCCCCCCS(=O)(=O)Oc1ccccc1 | inactive
11 | CCCCCCCC(=O)O | inactive
12 | Cc1cc(CCN2CCN(c3nsc4ccccc34)CC2)cc2c1NC(=O)CC2(C)C | inactive
13 | COCC(C)O (stereo unspecified) | inactive
14 | CCCCC(CC)COC(=O)CCCCC(=O)OCc1ccccc1 (stereo unspecified) | inactive
15 | COc1ccc([N+](=O)[O-])cc1N | inactive
16 | CCOC(=O)CC(O)(CC(=O)OCC)C(=O)OCC | inactive
17 | CCCCCCCCC(=O)O | inactive
18 | Cc1cc(C)c(O)c(C)c1 | inactive

Row | Compound | outcome
19 | C#C[C@]1(O)CC[C@H]2[C@@H]3CCC4=CC(=O)CC[C@@H]4[C@H]3CC[C@@]21C | inactive
20 | CCCCC[C@H](O)CC(=O)CCc1ccc(O)c(OC)c1 | inactive
21 | NCC(F)(F)C(F)(F)C(F)(F)C(F)(F)C(F)(F)C(F)(F)C(F)(F)F | inactive
22 | O=[N+]([O-])c1ccc(O)cc1 | inactive
23 | COC(=O)CCCCC(=O)OC | inactive
24 | CC(C)CCCCCCOC(=O)CCCCC(=O)OCCCCCCC(C)C | inactive
25 | CC(C)(C)c1cc(C(C)(C)C)c(O)c(C(C)(C)C)c1 | inactive
26 | CCCCCCCCCCCCN1CCCC1=O | inactive
27 | Oc1cc2ccccc2c2ccccc12 | inactive
28 | C[C@@H]1C[C@H]2[C@@H]3CCC4=CC(=O)C=C[C@]4(C)[C@@]3(F)[C@@H](O)C[C@]2(C)[C@@]1(O)C(=O)COP(=O)(O)O | inactive
29 | COc1cc(CCC(=O)CC(=O)CCc2ccc(O)c(OC)c2)ccc1O | inactive
30 | O=c1c(-c2ccc(O)cc2)coc2cc(O)ccc12 | inactive
31 | CN(C)C=O | inactive
32 | Cc1oc(-c2ccccc2)nc1CCOc1ccc(C[C@H](Nc2ccccc2C(=O)c2ccccc2)C(=O)O)cc1 | inactive
33 | OC1CCC(C2CCCCC2)CC1 (stereo unspecified) | inactive
34 | CCCCCCCCOC(=O)CCCCCCCCC(=O)OCCCCCCCC | inactive
35 | CC(O)C(=O)O (stereo unspecified) | inactive
36 | CCc1nn(C2CCCCC2)c2cc(C3(C#N)CCC(C(=O)O)CC3)ccc12 (stereo unspecified) | inactive

Reference: PubChem BioAssay (EPA / NIEHS)
